Test results: PubChem BioAssay (NCATS)
Results filed as inconclusive are left out. Calls of active or inactive are those of the source. Unless noted, the call rests on the fitted dose curve; in most records, active means well fitted curve in the direction sought with a large enough effect; inconclusive means small, poorly fitted or top-dose-only effect, or another doubt; inactive means no such curve, though single readings can be large; an effect the other way counts as inactive or inconclusive.

How the values were obtained:
[1] = target: Lysosomal acid glucosylceramidase (Homo sapiens) (UniProt P04062); assay: Glucocerebrosidase-p2 (AID 348; in the data active means potency below about 10 µM; further: potency means the concentration at half of the fitted maximal effect); settings: purified GBA, blue fluorogenic substrate, 40 min
In short: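 Compounds titrated from 0.6 nM upwards against 0.2 nM enzyme in pH 5.9 citric acid/KH2PO4, taurocholate, tween-20; blue fluorogenic substrate 80 uM, 40 min room temperature, stopped and read Ex 365/Em 440 for AC50.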

[2] = AP1 Signaling Pathway (AID 357; active means well fitted curve in either direction with a large enough effect, not every such curve was filed as active;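 further: ME-180 reporter cells stimulated with EGF at its EC50 level; on the % scale 0 is the no-effect control and ±100 the full control effect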); settings: ME-180 AP-1-bla reporter, EGF-induced, beta-lactamase ratio, 5 h; at 7.69 µM (top of the series) unless noted
In short: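 Titration-series screen for positive or negative modulators of EC50 EGF-induced signaling in ME-180 cells carrying an AP-1-driven beta-lactamase reporter. After 5 hours at 37 degrees Celsius, CCF4 460nm/530nm emission ratio gave %Activity; AC50 values derived.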

[3] = target: Cytochrome P450 1A2 (Homo sapiens) (UniProt P05177); assay: p450-cyp1a2 (AID 410; calls by dose curve;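 further: -100% = full effect of reference inhibitor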)
In short: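 Inhibition was calculated relative to 57 uM furafylline (full inhibition). The reaction used human CYP1A2 at 20nM with Luciferin-ME at its Km, 100uM, driven by an NADPH-regenerating system for 60 min at room temperature.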

[4] = NFAT Signaling Pathway (AID 444; active means well fitted curve in either direction with a large enough effect, not every such curve was filed as active;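 further: carbachol stimulus at about its EC50 of 1 µM final; on the % scale 0 is the no-effect control and ±100 the full control effect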); settings: Jurkat NFAT-bla M1, carbachol, beta-lactamase ratio, 5 h; at 7.69 µM (top of the series) unless noted
In short: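 Jurkat cells carrying an NFAT-driven β-lactamase reporter and co-transfected muscarinic M1 receptor were treated with compound plus carbachol (1 uM final, an EC50 level) for 5 h at 37 °C. CCF4 loading followed for 1 h at RT; 460/530 nm ratio gave %activity.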

[5] = Stat Signaling Pathway (AID 446; active means well fitted curve in either direction with a large enough effect, not every such curve was filed as active;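 further: ME-180 cervical cancer cells given 40 pM IL-6 alongside compound; SIE-controlled beta-lactamase reporter measured as 460/530 nm FRET emission ratio; on the % scale 0 is the no-effect control and ±100 the full control effect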); settings: ME-180 SIE beta-lactamase reporter, IL-6 stimulated, 5 h; at 7.69 µM (top of the series) unless noted
In short: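 Screening format detects activators and inhibitors alike: ME-180 SIE-bla cells stimulated at 40 pM IL-6 for 5 hrs with compound, then dual-emission beta-lactamase read at 405 nm excitation.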

[6] = target: Glucocorticoid receptor (Homo sapiens) (UniProt P04150); assay: GR-GFP Redistribution (AID 450;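 active means compounds whose dose series gives a full or clear partial fitted curve of increased nuclear translocation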; further: potency means the concentration at half of the fitted maximal effect); settings: U2OS GR-GFP nuclear translocation, laser cytometry, 2 h
[7] = target: Glucocorticoid receptor (Homo sapiens) (UniProt P04150); assay: GR-EFC Redistribution (AID 451; calls by dose curve; further: potency means the concentration at half of the fitted maximal effect); settings: CHO-K1 GR-EFC translocation, beta-gal luminescence, 2 h
In short: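 CHO-K1 cells stably expressing nuclear-localized β-gal enzyme acceptor and GR fused C-terminally to the enzyme donor fragment; ligand-driven nuclear translocation restores β-gal by complementation. Compounds titrated up to 46 uM final, 2 h at 37 °C; luminescence read.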

[8] = target: Mitogen-activated protein kinase 10 (Mus musculus) (UniProt Q61831); assay: JNK3 AlphaScreen Assay (AID 530; active means well fitted curve in either direction with a large enough effect, not every such curve was filed as active;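 further: kinase came from lysate of stimulated human HepG2 cells; signal reports phosphorylation of biotinylated GST-cJun 1-79 at Ser73 with 10 µM ATP; on the % scale 0 is the no-effect control and ±100 the full control effect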)
In short: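 JNK3 came from HepG2 lysates pre-activated with IL-1beta and TNF-alpha and phosphorylated biotinylated GST-cJun (1-79) at 10 uM ATP, pH 7.6, room temperature. Compounds were titrated. AlphaScreen signal used anti-phospho-cJun (Ser73) antibody.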

[9] = target: 3',5'-cyclic-AMP phosphodiesterase 4B (Homo sapiens) (UniProt Q07343); assay: qHTS Assay for Inhibitors of PDE-IV (AID 607; active means well fitted activation curve with a large enough effect in the main read-out, with a control signal flat, not every such curve was filed as active; further: % of control where 0% means no effect)
In short: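 The readout is membrane depolarisation from a cAMP-sensing CNG channel, detected with a potential dye at ex 535/em 590. Cells were HEK293-derived (endogenous PDE-IV) at 1000 cells/well, titrated up to 22.9 uM final.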

[10] = target: ATP-dependent 6-phosphofructokinase (Trypanosoma brucei brucei) (UniProt O15648); assay: qHTS Assay to Find Inhibitors of T. brucei phosphofructokinase: hit validation (AID 492961)
In short: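 Reaction: 0.1 M triethanolamine pH 8.0, 5 mM MgCl2, F6P 0.5 mM, ATP 0.1 mM, PFK 1.25 nM, 45 min RT. Read-out: ADP-Glo luminescence. Analysis: concentration-response fits, classed by r2 and efficacy.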

[11] = target: Luciferin 4-monooxygenase (Photinus pyralis) (UniProt P08659); assay: Biochemical firefly luciferase enzyme assay for NPC (AID 624030);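 further: purified P. pyralis luciferase at 10 nM with luciferin and ATP substrate; 0% = DMSO and -100% = full luciferase inhibition by PTC124 control; nearly all actives have a fitted effect of over 70% in size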
In short: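 Counter-screen for direct inhibition of the luciferase enzyme by approved-drug library compounds, run at 10 nM enzyme in 50 mM Tris acetate (final). Luminescence was read within 5 min of enzyme-buffer addition and normalized to PTC124 versus DMSO (0%).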

[12] = S16 Schwann cell PMP22 intronic element beta-lactamase assay (AID 624044; calls by dose curve;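 further: 0% = DMSO and -100% = potassium clavulanate positive control; nearly all actives have a fitted effect of over 15% in size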)
In short: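 Rat S16 Schwann cells with beta-Lac driven by a PMP22 intronic element, compound-treated 24 h at 37 °C. LiveBLAzer FRET B/G read: 460 nm normalized to potassium clavulanate vs DMSO; 535 nm FRET as viability; concentration-effect curves classified.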

[13] = qHTS profiling for inhibitors of Plasmodium falciparum proliferation (AID 504749); further: nearly all actives have a fitted effect of over 60% in size; further: potency means the concentration at half of the fitted maximal effect;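 on activity, negative = inhibition: 0% = DMSO vehicle and full inhibition = artemisinin control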; settings: P. falciparum in erythrocytes, SYBR Green DNA, 72 h, at 28.7 µM (top of the series)
In short: (§1)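 P. falciparum-infected erythrocytes (0.3% parasitemia, 2.5% hematocrit final) were exposed to compounds for 72 h at 37 C in 5% CO2, then lysed with SYBR Green buffer overnight at room temperature; parasite DNA fluorescence was normalized to artemisinin and DMSO controls.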

7G8 = assay: as above; settings: P. falciparum in erythrocytes, SYBR Green DNA, 72 h; series mostly up to 28.7 µM
In short: as §1

AA1029 = assay: as above; settings: P. falciparum in erythrocytes, SYBR Green DNA, 72 h; series mostly up to 28.7 µM
In short: as §1

AS120 = assay: as above; settings: P. falciparum in erythrocytes, SYBR Green DNA, 72 h; series mostly up to 28.7 µM
In short: as §1

ATS95 = assay: as above; settings: P. falciparum in erythrocytes, SYBR Green DNA, 72 h; series mostly up to 28.7 µM
In short: as §1

C2A = assay: as above; settings: P. falciparum in erythrocytes, SYBR Green DNA, 72 h; series mostly up to 28.7 µM
In short: as §1

CP185 = assay: as above; settings: P. falciparum in erythrocytes, SYBR Green DNA, 72 h; series mostly up to 28.7 µM
In short: as §1

CP192 = assay: as above; settings: P. falciparum in erythrocytes, SYBR Green DNA, 72 h; series mostly up to 28.7 µM
In short: as §1

CP194 = assay: as above; settings: P. falciparum in erythrocytes, SYBR Green DNA, 72 h; series mostly up to 28.7 µM
In short: as §1

CP201 = assay: as above; settings: P. falciparum in erythrocytes, SYBR Green DNA, 72 h; series mostly up to 28.7 µM
In short: as §1

CP203 = assay: as above; settings: P. falciparum in erythrocytes, SYBR Green DNA, 72 h; series mostly up to 28.7 µM
In short: as §1

CP211 = assay: as above; settings: P. falciparum in erythrocytes, SYBR Green DNA, 72 h; series mostly up to 28.7 µM
In short: as §1

CP215 = assay: as above; settings: P. falciparum in erythrocytes, SYBR Green DNA, 72 h; series mostly up to 28.7 µM
In short: as §1

CP217 = assay: as above; settings: P. falciparum in erythrocytes, SYBR Green DNA, 72 h; series mostly up to 28.7 µM
In short: as §1

CP237 = assay: as above; settings: P. falciparum in erythrocytes, SYBR Green DNA, 72 h; series mostly up to 28.7 µM
In short: as §1

CP238 = assay: as above; settings: P. falciparum in erythrocytes, SYBR Green DNA, 72 h; series mostly up to 28.7 µM
In short: as §1

Glucocorticoid receptor (Homo sapiens), sequence (P04150 whole entry, looked up, the tested form may be a part): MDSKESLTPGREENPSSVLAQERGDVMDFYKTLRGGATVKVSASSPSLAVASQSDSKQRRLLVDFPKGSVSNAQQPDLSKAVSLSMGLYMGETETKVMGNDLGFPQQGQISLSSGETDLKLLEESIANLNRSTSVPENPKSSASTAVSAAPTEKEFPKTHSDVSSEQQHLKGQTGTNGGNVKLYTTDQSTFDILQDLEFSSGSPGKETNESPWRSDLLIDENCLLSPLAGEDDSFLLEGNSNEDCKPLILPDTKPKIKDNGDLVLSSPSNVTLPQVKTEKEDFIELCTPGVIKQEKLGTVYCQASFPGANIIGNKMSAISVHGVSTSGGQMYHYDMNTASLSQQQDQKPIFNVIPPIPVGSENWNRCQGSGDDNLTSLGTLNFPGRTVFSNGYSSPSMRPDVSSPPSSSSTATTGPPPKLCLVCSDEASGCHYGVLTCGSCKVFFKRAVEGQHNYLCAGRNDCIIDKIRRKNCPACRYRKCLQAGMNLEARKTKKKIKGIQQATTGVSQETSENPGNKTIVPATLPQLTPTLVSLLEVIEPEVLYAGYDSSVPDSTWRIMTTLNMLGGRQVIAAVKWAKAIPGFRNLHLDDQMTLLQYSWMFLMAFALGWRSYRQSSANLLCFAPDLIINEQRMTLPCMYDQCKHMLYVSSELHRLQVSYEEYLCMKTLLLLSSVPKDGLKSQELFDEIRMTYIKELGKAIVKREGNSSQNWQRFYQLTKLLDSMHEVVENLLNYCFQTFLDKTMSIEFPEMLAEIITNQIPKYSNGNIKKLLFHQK
Cytochrome P450 1A2 (Homo sapiens), sequence (P05177 whole entry, looked up): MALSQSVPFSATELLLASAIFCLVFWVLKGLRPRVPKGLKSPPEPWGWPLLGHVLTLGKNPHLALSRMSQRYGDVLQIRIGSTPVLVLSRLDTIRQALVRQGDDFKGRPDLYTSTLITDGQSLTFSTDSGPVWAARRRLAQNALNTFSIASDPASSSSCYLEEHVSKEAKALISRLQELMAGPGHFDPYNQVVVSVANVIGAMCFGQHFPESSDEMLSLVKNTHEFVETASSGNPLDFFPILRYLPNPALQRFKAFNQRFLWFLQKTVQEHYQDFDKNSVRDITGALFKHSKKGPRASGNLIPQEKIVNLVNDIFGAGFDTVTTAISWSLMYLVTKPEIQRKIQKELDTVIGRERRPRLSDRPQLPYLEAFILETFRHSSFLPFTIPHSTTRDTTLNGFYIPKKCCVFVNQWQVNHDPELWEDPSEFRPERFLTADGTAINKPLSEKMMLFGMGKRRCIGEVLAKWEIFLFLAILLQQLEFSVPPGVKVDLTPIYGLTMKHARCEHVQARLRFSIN
ATP-dependent 6-phosphofructokinase (Trypanosoma brucei brucei), sequence (O15648 whole entry, looked up): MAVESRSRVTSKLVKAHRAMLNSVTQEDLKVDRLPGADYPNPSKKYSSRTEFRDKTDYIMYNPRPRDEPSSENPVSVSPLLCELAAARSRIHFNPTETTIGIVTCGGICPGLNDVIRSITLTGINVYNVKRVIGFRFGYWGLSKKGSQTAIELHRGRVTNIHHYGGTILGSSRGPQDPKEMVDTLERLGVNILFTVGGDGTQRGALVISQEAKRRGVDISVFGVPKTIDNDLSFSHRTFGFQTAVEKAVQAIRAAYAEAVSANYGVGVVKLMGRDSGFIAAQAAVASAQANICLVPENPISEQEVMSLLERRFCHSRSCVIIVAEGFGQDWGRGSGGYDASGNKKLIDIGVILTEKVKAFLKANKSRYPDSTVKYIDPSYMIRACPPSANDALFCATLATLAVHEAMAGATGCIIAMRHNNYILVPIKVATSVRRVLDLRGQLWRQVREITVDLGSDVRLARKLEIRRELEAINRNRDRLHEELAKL
Luciferin 4-monooxygenase (Photinus pyralis), sequence (P08659 whole entry, looked up): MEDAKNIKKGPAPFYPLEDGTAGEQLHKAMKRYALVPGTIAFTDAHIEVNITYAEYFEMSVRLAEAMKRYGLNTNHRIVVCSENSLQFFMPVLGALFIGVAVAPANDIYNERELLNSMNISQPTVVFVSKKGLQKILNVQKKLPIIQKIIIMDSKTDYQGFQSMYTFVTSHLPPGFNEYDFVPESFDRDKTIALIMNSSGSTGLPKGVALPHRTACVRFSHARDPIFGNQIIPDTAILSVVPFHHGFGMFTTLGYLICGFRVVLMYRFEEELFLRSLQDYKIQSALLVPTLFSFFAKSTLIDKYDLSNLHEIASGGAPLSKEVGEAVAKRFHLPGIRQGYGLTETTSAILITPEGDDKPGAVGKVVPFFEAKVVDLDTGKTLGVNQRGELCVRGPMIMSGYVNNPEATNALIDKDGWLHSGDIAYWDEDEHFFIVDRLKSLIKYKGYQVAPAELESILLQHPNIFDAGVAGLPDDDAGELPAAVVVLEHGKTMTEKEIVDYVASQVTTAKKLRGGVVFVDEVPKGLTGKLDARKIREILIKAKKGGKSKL
Lysosomal acid glucosylceramidase (Homo sapiens), sequence (P04062 whole entry, looked up): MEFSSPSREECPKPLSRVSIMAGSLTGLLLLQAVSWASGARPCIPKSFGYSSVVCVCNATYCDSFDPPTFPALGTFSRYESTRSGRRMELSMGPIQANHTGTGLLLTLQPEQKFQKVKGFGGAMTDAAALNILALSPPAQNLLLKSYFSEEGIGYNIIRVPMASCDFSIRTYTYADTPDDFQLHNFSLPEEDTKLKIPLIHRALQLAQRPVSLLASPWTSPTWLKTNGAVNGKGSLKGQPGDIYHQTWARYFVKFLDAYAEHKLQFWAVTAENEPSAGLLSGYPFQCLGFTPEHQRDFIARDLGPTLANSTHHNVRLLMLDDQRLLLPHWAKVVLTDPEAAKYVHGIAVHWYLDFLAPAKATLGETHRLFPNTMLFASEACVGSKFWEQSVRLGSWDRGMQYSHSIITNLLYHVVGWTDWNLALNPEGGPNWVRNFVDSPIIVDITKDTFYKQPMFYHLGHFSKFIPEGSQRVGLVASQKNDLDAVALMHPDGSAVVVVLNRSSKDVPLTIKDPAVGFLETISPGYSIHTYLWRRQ
3',5'-cyclic-AMP phosphodiesterase 4B (Homo sapiens), sequence (Q07343 whole entry, looked up): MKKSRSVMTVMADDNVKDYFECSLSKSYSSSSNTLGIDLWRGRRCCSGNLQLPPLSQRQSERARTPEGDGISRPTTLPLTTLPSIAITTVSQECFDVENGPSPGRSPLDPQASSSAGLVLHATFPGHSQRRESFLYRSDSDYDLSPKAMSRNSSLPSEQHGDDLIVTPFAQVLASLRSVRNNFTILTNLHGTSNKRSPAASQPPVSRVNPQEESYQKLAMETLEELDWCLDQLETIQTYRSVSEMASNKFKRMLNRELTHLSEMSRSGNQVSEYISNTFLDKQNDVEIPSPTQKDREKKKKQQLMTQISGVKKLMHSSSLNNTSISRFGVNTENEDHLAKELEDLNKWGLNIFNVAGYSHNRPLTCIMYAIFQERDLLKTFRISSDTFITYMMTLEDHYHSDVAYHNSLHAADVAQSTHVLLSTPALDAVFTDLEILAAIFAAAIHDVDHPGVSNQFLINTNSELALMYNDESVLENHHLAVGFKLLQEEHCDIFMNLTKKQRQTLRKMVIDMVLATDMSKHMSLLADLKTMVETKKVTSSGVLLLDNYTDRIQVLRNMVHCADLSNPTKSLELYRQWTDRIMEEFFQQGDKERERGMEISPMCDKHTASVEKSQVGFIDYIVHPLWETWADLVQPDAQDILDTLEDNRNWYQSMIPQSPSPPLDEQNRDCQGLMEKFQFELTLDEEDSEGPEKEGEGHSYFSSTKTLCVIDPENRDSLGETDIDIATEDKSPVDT

C[C@]12CC[C@H]3c4ccc(O)cc4CC[C@@H]3[C@H]1CC[C@@H]2OC(=O)CCC1CCCC1
inactive: Potency [1] > 11.4 µM | activity change, negative = inhibition [2] -8.48% | Potency [3] | activity change, negative = inhibition [4] -0.474% | activity, negative = inhibition [5] 1.67% | Potency [6] > 46 µM | Potency [7] > 9.22 µM | Potency [8] | Potency [9] | outcome [10] | outcome [11] | outcome [12] | activity, negative = inhibition ([13]; parasite line A) 5.91% | activity, negative = inhibition ([13]; parasite line B) 2.07% | Potency (AA1029) | Potency (AS120) | Potency (ATS95) | Potency (C2A) | Potency (CP185) | Potency (CP192) | Potency (CP194) | Potency (CP201) | Potency (CP203) | Potency (CP211) | Potency (CP215) | Potency (CP217) | Potency (CP238)
active: Potency (7G8) 4.47 µM | Potency (CP237) 8.91 µM
